Our source for the percent growth values is the supplement of paper PMC7866885, “A novel bicyclic 2,4-diaminopyrimidine inhibitor of Streptococcus suis dihydrofolate reductase” (PeerJ, 2021).

± gives the standard deviation.

The test system of test [1] is Streptococcus suis HE06. The test is described as follows: percent growth relative to DMSO control; higher = less growth inhibition. As to conditions: 10 µM; incubation time 18 h. Here is the method:
(§1)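 CLSI broth microdilution: 5x10^4 CFU of Streptococcus suis (strain P1/7 or HE06) incubated with 10 µM Pathogen Box compound in cation-adjusted Mueller Hinton broth, 37 °C, 5% CO2, 18 h. Growth read as OD600 and expressed as percent of the DMSO-treated control (100%); mean ± SD of three independent experiments.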

For test [2], the system named is Streptococcus suis P1/7. The description is as above. The settings on record: 10 µM; incubation time 18 h. How it is done: as §1

As for `COc1ccc(-c2cncc3ccc(C(=O)NCCCn4ccnc4)nc23)cc1`, the percent growth in test [1] was determined as 103 ± 28%; in test [2], 70.1 ± 27%.
As for `CC(C)(CN)c1nc(-c2ccc(Cl)c(O)c2)c(-c2ccnc(N)n2)[nH]1`, the percent growth stood at 90.9 ± 6.5% in test [1] and 79.2 ± 20% in test [2].
On the same counts, the results for `Cc1ccc(NC(=O)c2nc[nH]c2C(=O)Nc2nc3ccccc3[nH]2)c(C)c1` are 47.8 ± 38% and 1.93 ± 0.44%.
On the same counts, the results for `COc1ccc(Oc2ccc([C@@H](C)N(C)c3ncc4c(N)nc(N)nc4n3)cc2)cc1` are 104 ± 32% and 83.9 ± 75%.
Turning to `COc1cc(C2=NCCN2)ccc1-n1cc(-c2cccc(C3=NCCN3)c2)nn1`, the percent growth in test [1] was 99.7 ± 40%; in test [2], 63.4 ± 23%.
For `O=C(NC1=NCCS1)c1sc2cc(F)ccc2c1Cl`, in that order: 93.8 ± 5.2% and 88.6 ± 14%.
On the same counts, the results for `CCc1ccc(S(=O)(=O)Nc2cc(CN3CCN(CCC(C)C)CC3)ccc2C)cc1` are 95.7 ± 12% and 73.2 ± 8.1%.
Take `CC(C)(C)OC(=O)N1CCN(c2nccc(-c3ccc(-c4ccc(Cl)cc4)s3)n2)CC1`: the figures for the percent growth in test [1] and in test [2] were 88.2 ± 12% and 129 ± 42%, respectively.
For `O=C(NC1CCCCC1)N1CCN(Cc2ccc3c(c2)OCO3)CC1`, in that order: 78.5 ± 7.2% and 52.2 ± 38%.
As to `c1ccc(Oc2ccc(-c3cc(N4CCOCC4)[nH]n3)cc2)cc1`, the percent growth worked out at 81.2 ± 21% in test [1] and 61.7 ± 32% in test [2].
On the same counts, the results for `O=C(Nc1ccc(N2CCNCC2)nc1)c1oc(-c2ccccc2)nc1C(F)(F)F` are 93.7 ± 20% and 63.6 ± 18%.
Regarding `CC(=O)N1CCc2cc3nc(C)cc(C)c3cc21`, the figures for the percent growth in test [1] and in test [2] were 88.4 ± 9.8% and 91.7 ± 27%, respectively.
On the same counts, the results for `Nc1ncnc2c1ncn2[C@@H]1O[C@H](COS(=O)(=O)NC(=O)c2ccccc2O)[C@@H](O)[C@H]1O` are 97.4 ± 8.2% and 78.6 ± 9.8%.
Turning to `O=C(Nc1nnc(-c2ccc(Cl)s2)o1)c1ccc(Cl)s1`, the results for the percent growth in test [1] and in test [2] were 1.06 ± 1.1% and 3.26 ± 4.9%, respectively.
For `COc1ccc(-c2cnc3ccc(NCc4ccc(S(N)(=O)=O)cc4)nn23)cn1`, in that order: 85.1 ± 6.3% and 89.2 ± 15%.
On the same counts, the results for `COc1ccc(Nc2ccccc2NC(=O)c2ccc(O)nc2)cc1` are 86.7 ± 11% and 99.1 ± 41%.
On to `CC(Oc1cccc(Cl)c1)C(=O)Nc1ccc2oc(-c3ccncc3)nc2c1` (configuration not stated), for which the percent growth turned out to be 75.2 ± 17% in test [1] and 77.5 ± 2.9% in test [2].
On to `c1cc(C2=NCCN2)cc(-c2cc(-c3ccc(C4=NCCN4)cc3)no2)c1`, for which the values for the percent growth in test [1] and in test [2] were 103 ± 19% and 88.8 ± 25%, respectively.
Take `CCOC(=O)c1c(NC(=O)c2c(F)c(F)c(F)c(F)c2F)sc(C(N)=O)c1C`: the figures for the percent growth in test [1] and in test [2] were 91.9 ± 6% and 83.2 ± 22%, respectively.
Consider `COC(=O)c1c(NC(=O)c2cc3ccccc3oc2=O)sc2c1CCN(Cc1ccccc1)C2`, for which the percent growth in test [1] stood at 84.2 ± 11%; in test [2], 149 ± 81%.
`CNC(=O)C1Cc2c([nH]c3cc(Cl)ccc23)C2(CCN(CCc3ccccc3)CC2)N1` (configuration not stated): the percent growth in test [1] was found to be 95.5 ± 23%; in test [2], 77.4 ± 9%.
For `COc1ccc(CCN2CCC(NCc3cccc(N(C)C)c3)CC2)cc1`, in that order: 98.6 ± 35% and 67.3 ± 22%.
On the same counts, the results for `NCCN(C(=O)c1ccc(Cl)cc1Cl)c1ccc(OCc2ccc(Cl)cc2)cc1` are 68.3 ± 61% and 25 ± 43%.
With `COc1cc(CN2CCC3(C=Cc4ccccc43)CC2)cc2c1OCO2`, the percent growth in test [1] stood at 82 ± 16%; in test [2], 83.9 ± 5.5%.
For `CCc1nc2ccc(Cl)cn2c1C(=O)NCc1ccc(N2CCC(c3ccc(OC(F)(F)F)cc3)CC2)cc1`, in that order: 89.9 ± 15% and 111 ± 65%.
For `CN1CCN(CCCOc2ncc(Nc3ncc(-c4ccc(C(F)(F)F)c(F)c4)nc3C(N)=O)cn2)CC1`, in that order: 114 ± 43% and 97.2 ± 9.4%.
For `N#CCN(CCCCN1CCN(c2ccc(F)cc2)CC1)C(=O)OCc1ccccc1`, in that order: 93.7 ± 14% and 75.8 ± 19%.
In the case of `Nc1nc(N)c2c3c(sc2n1)CN(Cc1ccccc1)CC3`, the percent growth in test [1] worked out at 94.5 ± 3.1%; in test [2], 87.8 ± 9.9%.
For `COc1ccc(N(CCc2cccc(C)n2)C(=O)C2CCCCC2)cc1`, in that order: 115 ± 37% and 105 ± 28%.
As to `CCN(CC)CCCN1CCN(C(=O)c2cccc(-c3noc(C(F)(F)F)n3)c2)CC1`, the results for the percent growth in test [1] and in test [2] were 90.3 ± 14% and 138 ± 110%, respectively.
As to `CCCCCCCCCCCCCCCCOP(=O)([O-])OCC[N+](C)(C)C`, the percent growth stood at 117 ± 7.1% in test [1] and 112 ± 40% in test [2].
On the same counts, the results for `CCn1ncc2c(NC3CCOCC3)c(CNC(=O)c3ccnn3C)c(C)nc21` are 109 ± 24% and 85.7 ± 26%.
Consider `CCCn1c(NC(=O)c2ccc3ccccc3n2)nc2ccccc21`, for which the percent growth in test [1] was found to be 0%; in test [2] it was 0.618 ± 1.5%.
On to `N=C(N)Nc1ccc(-c2ccc(-c3ccc(N=C(N)N)c(Cl)c3)o2)cc1Cl`, for which the figures for the percent growth in test [1] and in test [2] were 27.7 ± 29% and 53.1 ± 27%, respectively.
On the same counts, the results for `c1csc(-c2cnc3sc(NCC4CCOCC4)nn23)c1` are 109 ± 22% and 91.2 ± 16%.
With `COc1cccc(-c2nc3c(N4CCCC4)cccc3n2CC2CCCN2)n1` (configuration not stated), the results for the percent growth in test [1] and in test [2] were 84.4 ± 7% and 58.2 ± 19%, respectively.
For `CN1CCN(c2cc(-c3ccc(F)cc3)nc(-c3ccncc3)n2)CC1`, in that order: 83.6 ± 3.7% and 89.1 ± 28%.
On the same counts, the results for `Cc1cccnc1NC(=O)c1cccc(OCc2c(C)noc2C)c1` are 81.4 ± 11% and 96.3 ± 39%.
On the same counts, the results for `c1coc(CNc2nc(N3CCCCC3)nc3ccccc23)c1` are 78 ± 7.8% and 89 ± 32%.
Regarding `COc1ccc2nccc(NC(=O)C3CCN(CCc4ccc(Cl)cc4)CC3)c2n1`, the percent growth in test [1] worked out at 74.3 ± 59%; in test [2], 28.6 ± 47%.
`Cc1cc(C)cc(COc2ccc3c(C)c(CCC(=O)O)c(=O)oc3c2C)c1`: the percent growth in test [1] is 39.9 ± 40%; in test [2] it was 35.3 ± 14%.
